Records with an inconclusive call do not appear. Active and inactive are the calls of the source. Calls come from the whole dose curve; as a rule, active = well fitted cell-killing curve with a large enough effect in the repeat runs; inconclusive = weak or mixed curves, or effect the other way; inactive = flat fitted curve, though single readings scatter.
% is set by controls: 0 for no effect and ±100 for the full control effect.

This experiment can be described thus: qHTS assay to identify small molecule antagonists of the retinoid acid receptor (RAR) signaling pathway - cell viability counter screen (AID 1159551). Note: nearly all actives have a fitted effect of over 35% in size. To be noted: C3RL4 cells viability, ATP luminescence (CellTiter-Glo), 6 h; series mostly up to 92.4 µM. The text has this: U.S. Tox21 Program National Center for Advancing Translational Sciences [NCATS] NIH Chemical Genomics Center [NCGC] U.S. Environmental Protection Agency [EPA] National Institutes of Environmental Health Sciences [NIEHS] National Toxicology Program [NTP] U.S. Food and Drug Administration [FDA] Tox21 Assay Overview: All-trans Retinoic acid (atRA) is the potent natural metabolite of retinol and plays an important role in normal embryonic development and maintenance of cellular phenotype in adult animals. atRA is the activating ligand for the retinoic acid receptors (RARs) which form heterodimers with retinoid X receptors (RXRs) on the retinoic acid response element (RARE). Through activation of the RAR/RXRs nuclear receptors, atRA regulates the transcription of a large number of protein-coding genes and regulatory RNAs. Intracellular levels of atRA are controlled by the retinol signaling pathway (RSP) that regulates the biosynthesis and catabolism of atRA to maintain physiological levels. Chemicals that interfere with the RSP can cause abnormal intracellular levels of atRA and therefore are potential developmental toxicants. To assess compounds for the potential adverse effect on embryonic development through interfering with retinol signaling, a cell-based RARE luciferase reporter gene assay was used. C3RL4 cell line (OARSA/CFSAN/FDA, Laurel, MD) was used to screen Tox21 10K compound library for identifying inhibitors of the RSP. Also cytotoxicity was assessed by determining the viability of cells based on the quantitation of ATP.
Tox21 Assay Protocol Summary: C3RL4 cells were seeded at 1,000/well in 4 uL of assay medium into white solid 1,536-well tissue culture plates (Greiner Bio-One North America Inc. Monroe, NC) using a Multidrop Combi (Thermo Scientific, Waltham, MA) dispenser. After incubation at 37 C and 5% CO2 for an overnight, 23 nL of compounds dissolved in DMSO, positive control or DMSO only were transferred by a Pintool station (Kalypsys, San Diego, CA). One ul of 1 uM (final concentration) of Retinol was added right after the compound addition by using a Flying Reagent Dispenser (FRD) (Aurora Discovery, San Diego, CA). After 6 hr incubation at 37 C and 5% CO2, 5 uL of CellTiter-Glo reagent (Promega Corporation, Madison, WI) was added to each assay plate using an FRD. Luminescence was quantified on a ViewLux plate reader (PerkinElmer, Waltham, MA) after 30 min incubation at room temperature.
Regarding `O=c1[nH]c2ccccc2c(=O)n1CCCl`, the outcome was inactive.
The same measure, in the same setting: under `CCOC(=O)Cn1c(=O)sc2cccc(Cl)c21` stands “inactive”; under `CC(=O)CCc1ccc(O)cc1`, “inactive”; under `COc1nc(C)nc(N)n1`, “inactive”.
Take `N#CCN(CC#N)CCN(CC#N)CC#N`: the outcome was inactive.
Regarding `O=C(O)Cc1cc(I)c(Oc2cc(I)c(O)c(I)c2)c(I)c1`, the result was inactive.
In the case of `OC[C@H]1O[C@@H]2O[C@H]3[C@H](O)[C@@H](O)[C@@H](O[C@H]4[C@H](O)[C@@H](O)[C@@H](O[C@H]5[C@H](O)[C@@H](O)[C@@H](O[C@H]6[C@H](O)[C@@H](O)[C@@H](O[C@H]7[C@H](O)[C@@H](O)[C@@H](O[C@H]8[C@H](O)[C@@H](O)[C@@H](O[C@H]9[C@H](O)[C@@H](O)[C@@H](O[C@H]1[C@H](O)[C@H]2O)O[C@@H]9CO)O[C@@H]8CO)O[C@@H]7CO)O[C@@H]6CO)O[C@@H]5CO)O[C@@H]4CO)O[C@@H]3CO`, the result was inactive.
On to `NC(N)=NS(=O)(=O)c1ccc(N)cc1`, for which the outcome was inactive.
`COCc1ccc(COC)cc1`: the molecule was classed as inactive.
On the same count and under the same terms, the value for `CC(C)c1cccc(O)c1` was “inactive”; that for `COC(=O)[C@H]1[C@H]2C[C@@H]3c4[nH]c5cc(OC)ccc5c4CCN3C[C@H]2C[C@@H](OC(=O)COc2ccc(OC)cc2)[C@@H]1OC` was “inactive”.
`N#CC1(O)CCCCC1`: the result was inactive.
`O=C(O)c1ccccc1S`: the molecule was called inactive.
Same read-out and setting: under `C=CC(=O)OCCCCCC` stands “inactive”.
Still for that read-out and setting: the value for `COC(=O)C1=C(C)NC(C)=C(C(=O)OCC(C)=O)C1c1ccccc1[N+](=O)[O-]` (stereo not given) was “inactive”; that for `Nc1nc2c(ncn2CCC(CO)CO)c(=O)[nH]1` was “inactive”.
Regarding `C=CCOCC(O)CS(=O)(=O)O` (stereo not given), the call was inactive.
`Cc1ncc(CSSCc2cnc(C)c(O)c2CO)c(CO)c1O`: the call was inactive.
Regarding `CC(=O)N[C@@H](CCC(N)=O)C(=O)O`, the call was inactive.
As for `Fc1ccccc1-c1ccccc1`, the call was inactive.
The same measure, in the same setting: the value for `CC(=O)OC(C)(C)C` was “inactive”; that for `Cc1ccc(Nc2ccc(O)c3c2C(=O)c2ccccc2C3=O)cc1` was “inactive”.
Regarding `C=C(C)C(=O)OCCC(C)OC(=O)C(=C)C` (stereo not given), the call was inactive.
With `N#CCc1ccccc1[N+](=O)[O-]`, the result was inactive.
The same measure, in the same setting: the value for `CC1(C)OC(=O)Nc2ccc(Br)cc21` was “inactive”; that for `NCCN1CCNC1=O` was “inactive”.
Consider `C[C@H]1O[C@@H](n2cc(F)c(=O)[nH]c2=O)[C@H](O)[C@@H]1O`, for which the result was inactive.
As to `C1CCCCCCCCCCC1`, the activity change, negative = cytotoxicity was -2.08% [at 19 µM] (inactive).
Regarding `OC/C=C/c1ccccc1`, the result was inactive.
Consider `CCCc1ccccc1O`, for which the result was inactive.
On the same count and under the same terms, under `CCCCC=O` stands “inactive”; under `CC(C)CCCC(C)NCCC(C)C` (stereo not given), “inactive”; under `Cc1nc(-c2ccc(OCC(C)C)c(C#N)c2)sc1C(=O)O`, “inactive”.
In the case of `Oc1cc(O)c2c(c1)O[C@H](c1ccc(O)c(O)c1)[C@H](O)C2`, the outcome was inactive.
As to `COc1cc(C(=O)N2CCOCC2)cc(OC)c1OC`, the molecule was called inactive.
Consider `CCN1CCCC1CNC(=O)c1cc(S(N)(=O)=O)ccc1OC` (stereo not given), for which the outcome was inactive.
For the molecule `CC(C)(O)C(=O)c1ccc(OCCO)cc1`, the molecule was classed as inactive.
In the case of `CC(=O)O[C@H](CC(=O)[O-])C[N+](C)(C)C`, the outcome was inactive.
In the case of `NCCNC(=O)c1ccc(Cl)cn1`, the molecule was called inactive.
As for `CC1(C)SC(C)(C)SC(C)(C)S1`, the molecule was called inactive.

These data come from PubChem BioAssay (Tox21).
